High-throughput results as filed in PubChem.
Hits are enriched below; roughly 5.7% of the tested compounds scored in any of these assays.
rCAG RNA binder: binds r(CAG) RNA repeats; 370,000 compounds, 1.3% hits; inhibition, % at 3 µM; r(CAG) RNA repeat, TO-PRO-1 dye displacement fluorescence; AID 651821;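 active means inhibition above the plate cutoff, the mean of all test compounds on that plate plus 3 SD, cut at about 35% in these data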;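 further: higher means more dye released from RNA so lower well fluorescence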
Myeloid diff MLP: compounds promoting myeloid differentiation; ER-HoxA9 myeloid progenitors, lysozyme-GFP differentiation, flow cytometry; calls only at 10 µM; 360,000 compounds, 1% hits; AID 624256;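 active means normalized GFP-positive differentiation at or above the plate's own cutoff, the solvent-only control mean plus 3 SD; inconclusive means no clear call, values can overlap the other calls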;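 further: cells exposed to compound for four days before flow analysis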
NR3A LBD binder: modulates the human NR3A ligand-binding domain; Tm shift relative to glycine control, % at 25 µM; NR3A LBD differential scanning fluorimetry, Tm shift; 0% = protein alone, 100% = glycine-bound protein; 340,000 compounds, 2.5% hits;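 active means melting temperature shift of at least 10% of the positive control shift, at one fixed dose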
MPTP inh: permeability transition pore inhibition. isolated mouse mitochondria, Ca2+ swelling absorbance, 30 min. inhibition, % at 10 µM. 360,000 compounds, 1.4% hits. AID 602449;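 active means inhibition of 50% or more, scaled per plate between neutral and stimulator controls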
FAS-TE inh: FAS thioesterase (human) inhibition; inhibition, % at 15 µM; 360,000 compounds, 0.67% hits; P49327; recombinant FAS-TE, OMFH fluorogenic substrate, fluorescence endpoint;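 active means compounds whose normalised, plate-corrected inhibition of enzyme fluorescence in the single-dose primary screen is 50% or more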
Target sequence (P49327 whole entry, looked up): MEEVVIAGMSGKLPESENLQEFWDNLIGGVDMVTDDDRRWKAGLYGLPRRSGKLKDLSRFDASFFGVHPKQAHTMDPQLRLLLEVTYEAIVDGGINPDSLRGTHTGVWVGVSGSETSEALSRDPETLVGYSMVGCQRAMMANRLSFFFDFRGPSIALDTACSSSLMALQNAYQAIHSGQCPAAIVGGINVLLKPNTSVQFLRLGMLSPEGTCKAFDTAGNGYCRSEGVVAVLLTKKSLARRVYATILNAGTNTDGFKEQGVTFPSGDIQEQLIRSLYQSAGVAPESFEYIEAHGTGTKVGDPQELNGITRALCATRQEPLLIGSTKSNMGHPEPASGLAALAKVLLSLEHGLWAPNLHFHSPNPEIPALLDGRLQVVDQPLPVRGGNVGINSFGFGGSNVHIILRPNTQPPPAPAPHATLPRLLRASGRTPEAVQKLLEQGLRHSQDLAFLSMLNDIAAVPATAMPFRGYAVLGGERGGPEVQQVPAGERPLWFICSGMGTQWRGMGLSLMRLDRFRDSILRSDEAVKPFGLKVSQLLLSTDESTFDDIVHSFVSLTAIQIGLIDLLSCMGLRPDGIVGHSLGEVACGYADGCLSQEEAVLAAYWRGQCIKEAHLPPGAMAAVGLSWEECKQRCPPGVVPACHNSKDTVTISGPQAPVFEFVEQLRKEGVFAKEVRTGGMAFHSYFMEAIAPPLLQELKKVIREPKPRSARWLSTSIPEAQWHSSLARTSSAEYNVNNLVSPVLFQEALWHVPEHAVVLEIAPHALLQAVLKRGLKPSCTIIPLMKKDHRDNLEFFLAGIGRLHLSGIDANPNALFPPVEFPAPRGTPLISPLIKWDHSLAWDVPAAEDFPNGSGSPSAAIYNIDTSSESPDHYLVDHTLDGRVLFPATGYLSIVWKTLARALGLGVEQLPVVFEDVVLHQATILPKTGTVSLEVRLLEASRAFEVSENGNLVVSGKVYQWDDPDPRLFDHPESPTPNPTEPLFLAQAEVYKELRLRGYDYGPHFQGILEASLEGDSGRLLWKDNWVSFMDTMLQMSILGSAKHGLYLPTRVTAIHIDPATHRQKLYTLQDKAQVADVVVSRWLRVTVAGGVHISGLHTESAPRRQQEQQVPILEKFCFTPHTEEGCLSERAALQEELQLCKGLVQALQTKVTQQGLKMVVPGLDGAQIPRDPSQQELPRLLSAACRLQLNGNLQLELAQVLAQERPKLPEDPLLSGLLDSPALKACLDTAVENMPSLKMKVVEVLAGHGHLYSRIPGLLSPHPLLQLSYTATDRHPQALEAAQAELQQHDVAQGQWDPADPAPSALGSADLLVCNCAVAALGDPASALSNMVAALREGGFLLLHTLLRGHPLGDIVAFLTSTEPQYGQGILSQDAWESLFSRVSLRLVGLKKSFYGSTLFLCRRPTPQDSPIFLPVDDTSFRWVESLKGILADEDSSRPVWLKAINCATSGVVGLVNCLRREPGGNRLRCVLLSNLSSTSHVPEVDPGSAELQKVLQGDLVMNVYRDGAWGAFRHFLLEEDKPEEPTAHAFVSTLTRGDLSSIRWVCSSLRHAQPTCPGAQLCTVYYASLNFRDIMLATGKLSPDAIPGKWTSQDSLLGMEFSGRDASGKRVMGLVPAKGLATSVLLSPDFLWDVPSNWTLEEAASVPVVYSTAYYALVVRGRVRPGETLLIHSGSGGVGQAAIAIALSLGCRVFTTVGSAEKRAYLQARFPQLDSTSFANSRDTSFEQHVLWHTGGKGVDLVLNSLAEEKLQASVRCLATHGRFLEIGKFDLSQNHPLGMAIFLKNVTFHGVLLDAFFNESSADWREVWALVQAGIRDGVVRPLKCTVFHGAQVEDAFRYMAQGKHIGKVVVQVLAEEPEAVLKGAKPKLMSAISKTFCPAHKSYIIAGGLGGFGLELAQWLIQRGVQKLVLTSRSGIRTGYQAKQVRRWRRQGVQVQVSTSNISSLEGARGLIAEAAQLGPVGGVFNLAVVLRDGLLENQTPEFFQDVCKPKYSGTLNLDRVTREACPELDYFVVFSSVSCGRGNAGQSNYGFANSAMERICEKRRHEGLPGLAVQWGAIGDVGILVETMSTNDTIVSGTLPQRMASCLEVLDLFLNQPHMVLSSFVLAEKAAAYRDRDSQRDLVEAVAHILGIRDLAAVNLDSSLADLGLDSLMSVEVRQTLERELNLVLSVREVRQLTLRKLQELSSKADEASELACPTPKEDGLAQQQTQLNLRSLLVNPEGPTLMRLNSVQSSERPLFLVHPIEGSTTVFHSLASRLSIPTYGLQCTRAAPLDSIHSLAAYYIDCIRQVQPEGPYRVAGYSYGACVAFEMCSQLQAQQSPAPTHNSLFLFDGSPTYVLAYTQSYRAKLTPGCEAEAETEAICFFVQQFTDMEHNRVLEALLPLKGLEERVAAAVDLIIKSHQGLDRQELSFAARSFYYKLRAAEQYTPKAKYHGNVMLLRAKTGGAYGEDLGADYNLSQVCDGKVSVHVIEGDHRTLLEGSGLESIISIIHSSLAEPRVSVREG
MPTP counter: membrane potential counter-screen of mitochondrial pore inhibitors; shares compounds with MPTP inh; isolated mitochondria, Rhodamine 123 fluorescence; inhibition, % at 10 µM; 5,000 compounds, 78% hits; AID 624504; in the data active means inhibition above about 22%
MPTP swell DR: MPTP inhibition, dose response swelling confirmation; AID 651561; 780 compounds, 58% hits; shares compounds with MPTP inh; IC50, µM; isolated mitochondria swelling, absorbance; in the data active means IC50 below about 20 µM
MPTP cs DR: active in counter-screen for permeability transition pore inhibitors; shares compounds with MPTP inh; isolated mitochondria counterscreen, fluorescence read-out; IC50, µM; 780 compounds, 49% hits; in the data active means IC50 below about 80 µM
Large screens that a line does not name were inactive (follow-up assays come after a bar, where shown).

CSc1ncnc2c1ncn2CCCNCc1ccccn1	none (no result: NR3A LBD binder)
O=C(CSc1ccc2ccccc2c1)Nc1ccncc1	MPTP inh 84 | MPTP counter 86
Cc1cc(C(F)(F)F)c(C#N)c(SCC(=O)Nc2nc3ccccc3s2)n1	Myeloid diff MLP active, NR3A LBD binder 12, MPTP inh 63 | MPTP counter 74
COc1ccc(CCNc2ccc(N3C(=O)CC(C)C3=O)cc2[N+](=O)[O-])cc1OC (centres undefined)	MPTP inh 96.2 | MPTP counter 81.7
Cc1c(OCC(=O)NC(Cc2ccc(Cl)cc2)C(=O)O)ccc2c1oc(=O)c1ccccc12 (centres undefined)	none
Cc1ccc(NC(=O)C2CCN(c3ncccn3)CC2)cc1C	none (no result: Myeloid diff MLP, NR3A LBD binder, MPTP inh, FAS-TE inh)
CC(=O)Nc1ccc(NC(=O)c2cc(-c3ccc(F)cc3C)n[nH]2)cc1	none (no result: NR3A LBD binder)
CCCCOc1ccc(C(=O)Nc2ccncc2)cc1	MPTP inh 102 | MPTP counter 111
CC1CC(C)CN(S(=O)(=O)c2ccc(NC(=O)[C@@H]3CCCN3C(=O)c3cccs3)cc2)C1 (some centres undefined)	none
CC(=NNC(=O)CSc1nnc(-c2ccc(C(C)(C)C)cc2)n1-c1ccccc1)c1cccc2ccccc12	none (no result: Myeloid diff MLP, NR3A LBD binder, MPTP inh, FAS-TE inh)
CNC(=S)Nc1cc(C)ccc1OC(F)F	none
COC(=O)c1ccc(NC(=S)NC2CCc3ccccc32)cc1 (centres undefined)	MPTP inh 80 | MPTP counter 81
CC(=O)Nc1cccc(NC(=O)c2cc([N+](=O)[O-])ccc2N2CCCCC2)c1	none
N/C(=N\OC(=O)c1cc(Cl)ccc1Cl)c1ccccn1	none
O=C(CNC(=O)Cc1ccccc1)N=Nc1c(O)[nH]c2ccccc12	none
Cc1ccc(OCCCCn2ccnc2C)c(C)c1	MPTP inh 61 | MPTP counter 27
N#Cc1cccc(-c2ccccc2C(=O)NC2CCCCN(Cc3ccc(Cl)cc3)C2=O)c1 (centres undefined)	none (no result: Myeloid diff MLP, NR3A LBD binder, MPTP inh, FAS-TE inh)
CC1CCN(S(=O)(=O)c2nnc(NC(=O)c3cccc([N+](=O)[O-])c3)s2)CC1	Myeloid diff MLP inconclusive, NR3A LBD binder 11, MPTP inh 82 (no result: rCAG RNA binder) | MPTP counter 42
Cc1cc(C)c2sc(N(CCCN(C)C)C(=O)c3ccc(S(=O)(=O)N4CCc5ccccc5C4)cc3)nc2c1	MPTP inh 72 (no result: rCAG RNA binder, Myeloid diff MLP, NR3A LBD binder) | MPTP counter inactive
Cc1ccc(CNC(=O)C(OC(=O)c2ccco2)C(C)C)cc1 (centres undefined)	none
Cc1nc2ccccc2c(N)c1C(=O)/C=C/c1ccccc1	MPTP inh 95.5 | MPTP counter 84.4
CC1CCN(Cc2c(C(=O)N/N=C/c3cc(Cl)ccc3O)nnn2-c2nonc2N)CC1	Myeloid diff MLP inconclusive
Cc1cc(C(=O)CSc2nnc(-c3ccccc3F)o2)c(C)n1Cc1cccs1	MPTP inh 54 | MPTP counter 29
CC(C)CCNC(=S)Nc1ccc([N+](=O)[O-])cc1	MPTP inh 97.5 | MPTP counter 85.4
COc1ccc([N+](=O)[O-])cc1NC(=O)Nc1cccc(Cl)c1	NR3A LBD binder 28.7, MPTP inh 107.1 | MPTP counter 67.1
S=C(NCCc1ccccc1)Nc1ccc(Br)cc1	NR3A LBD binder 33.0, MPTP inh 97.5 | MPTP counter 92.3
C=CCN=C1NC(c2ccccc2C(F)(F)F)C(C(=O)OC)=C(C)N1Cc1cccc(C(F)(F)F)c1 (centres undefined)	none (no result: Myeloid diff MLP, NR3A LBD binder, MPTP inh, FAS-TE inh)
CCn1c(SCC(=O)N/N=C/c2ccc(C)o2)nnc1-c1ccc(C)cc1	none
O=S(=O)(Nc1nc(-c2sccc2Cl)cs1)c1cc(Cl)ccc1Cl	NR3A LBD binder 13.7, MPTP inh 77.6 (no result: rCAG RNA binder) | MPTP counter 50.8
Cc1ccc(NC(=O)c2cc(S(=O)(=O)NCCC3=CCCCC3)ccc2F)cc1F	NR3A LBD binder 16.6, MPTP inh 82.7 | MPTP counter 78.3
Cc1cc(C)c(C(=O)Nc2ccc(Br)c(C(F)(F)F)c2)c(C)c1	MPTP inh 57.9 | MPTP counter 82.7
Cc1c(Cl)cccc1NC(=S)NCCC(c1ccccc1)c1ccccc1	MPTP inh 62 | MPTP counter 87
Cc1cccc(C(=O)N2CCCC(CCC(=O)N3CCN(c4ccccn4)CC3)C2)c1 (centres undefined)	none
O=C1NN(c2cccc(Br)c2)C(=O)/C1=C/c1ccc(-c2cc([N+](=O)[O-])ccc2O)o1	NR3A LBD binder 13.3, MPTP inh 78.6 (no result: rCAG RNA binder) | MPTP counter inactive
CCC1=NN2C(=N)/C(=C\c3cccn3-c3c(C)cccc3C)C(=O)N=C2S1	none
CNCc1ccccc1Sc1cccc2ccccc12	MPTP inh 93 | MPTP counter 20
COc1ccccc1NC(=S)N1CCNC(=O)C1CC(=O)Nc1cccc(C)c1 (centres undefined)	none
CN(Cc1ccccc1)C(=O)NC1CCCCC1	none
C=CCNC(=S)NCC1COc2ccccc2O1 (centres undefined)	none
c1ccc(Nc2nnc(-c3ccc4c(c3)OCO4)o2)cc1	none (no result: Myeloid diff MLP, NR3A LBD binder, MPTP inh, FAS-TE inh)
COC(=O)c1c(NC(=S)Nc2ccccc2Cl)sc(C)c1C	MPTP inh 56 (no result: rCAG RNA binder) | MPTP counter 70
O=C(CN1CCCc2ccccc21)N/N=C/c1c(O)ccc2ccccc12	MPTP inh 94.8 | MPTP counter 88.9
CC(=O)c1cccc(NC(=O)CSCc2ccccc2)c1	none
CCC[C@H](/C=C/C(=O)OC(C)(C)C)Sc1ccc(N)cc1	none (no result: Myeloid diff MLP, NR3A LBD binder, MPTP inh, FAS-TE inh)
COc1cccc(/C=C2\CC3(OC(=O)c4ccc(F)cc4)CCCN2C3)c1 (centres undefined)	none (no result: Myeloid diff MLP, NR3A LBD binder, MPTP inh, FAS-TE inh)
O=C(N/N=C/c1ccccc1F)c1cc2c(ccc3ccccc32)o1	none
COc1ccc(CCNC(=O)C2CCN(Cc3nc(-c4cccc(Cl)c4)oc3C)CC2)cc1OC	MPTP inh 52 (no result: rCAG RNA binder) | MPTP counter inactive | MPTP swell DR 18 | MPTP cs DR 37
CC(=O)c1c(C)[nH]c(C(=O)Nc2nc(-c3ccc(-c4ccccc4)cc3)cs2)c1C	NR3A LBD binder 11, MPTP inh 94 | MPTP counter 69
CN(C)CCCN(C(=O)c1ccc(S(=O)(=O)N2CCCCCC2)cc1)c1nc2c(F)cc(F)cc2s1	MPTP inh 88 | MPTP counter inactive | MPTP swell DR 4.3 | MPTP cs DR inactive
Cc1oc(S(=O)(=O)N2CCCCC2)cc1NC(=O)Nc1ccc(Cl)cc1	MPTP inh 83.7 | MPTP counter 78.5
Cc1cc(NS(=O)(=O)c2ccc(NC(=O)C(C)Oc3ccc(Cl)cc3)cc2)no1 (centres undefined)	none
O=C(CSc1nnc(COc2ccccc2)n1-c1ccc(Cl)cc1)Nc1ccc2c(c1)OCCO2	none (no result: Myeloid diff MLP, NR3A LBD binder, MPTP inh, FAS-TE inh)
COCCCNC(=O)c1ccc(Cn2c(=O)c3ccccc3n(CC(=O)NCCc3ccc(OC)c(OC)c3)c2=O)cc1	none
COc1ccccc1NC(=S)NCCc1c[nH]c2ccccc12	none
CCOC(=O)C1(C)CCCN1C(=O)c1ccc2ccccc2c1 (centres undefined)	none (no result: NR3A LBD binder)
CC(C)(C)c1ccc(CC(=O)N2CCC2(C)C(=O)NS(=O)(=O)c2ccccc2)cc1 (centres undefined)	none (no result: NR3A LBD binder)
O=C(CN1C2=NCCN2c2ccccc21)C12CC3CC(CC(C3)C1)C2	MPTP inh 70 | MPTP counter inactive | MPTP swell DR inactive | MPTP cs DR inactive
